Assay results: the supplement of paper PMC3334620
In all, about 33,000 sequences were measured (“E-score (-0.5 to 0.5)”: median about -0.01, highest 2% from about 0.26 on). The entries come from a sample that favours the highest values as a whole.

Target: Ste12 (UniProt P13574)
Assay: PBM E-score (8-mer binding enrichment) (E-score (-0.5 to 0.5)); higher = stronger / more preferred TF binding
Conditions: protein concentration: 200 nM; construct: GST-DNA-binding domain
Method: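 Universal 'all 10-mer' protein binding microarrays (Agilent AMADID 015681) probed with GST-tagged S. cerevisiae TFs (full-length or DBD) made by in vitro transcription/translation (PURExpress), about 100-200 nM. Bound TF was detected with fluorescent anti-GST. Each ungapped 8-mer (which stands for itself and its reverse complement) is scored by the PBM enrichment score (E-score), a modified Wilcoxon-Mann-Whitney statistic from -0.5 to +0.5, computed with the Universal PBM Analysis Suite. Scale: above 0.35 generally sequence-specific binding.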

Chain of UniProt P13574 (P13574 whole entry): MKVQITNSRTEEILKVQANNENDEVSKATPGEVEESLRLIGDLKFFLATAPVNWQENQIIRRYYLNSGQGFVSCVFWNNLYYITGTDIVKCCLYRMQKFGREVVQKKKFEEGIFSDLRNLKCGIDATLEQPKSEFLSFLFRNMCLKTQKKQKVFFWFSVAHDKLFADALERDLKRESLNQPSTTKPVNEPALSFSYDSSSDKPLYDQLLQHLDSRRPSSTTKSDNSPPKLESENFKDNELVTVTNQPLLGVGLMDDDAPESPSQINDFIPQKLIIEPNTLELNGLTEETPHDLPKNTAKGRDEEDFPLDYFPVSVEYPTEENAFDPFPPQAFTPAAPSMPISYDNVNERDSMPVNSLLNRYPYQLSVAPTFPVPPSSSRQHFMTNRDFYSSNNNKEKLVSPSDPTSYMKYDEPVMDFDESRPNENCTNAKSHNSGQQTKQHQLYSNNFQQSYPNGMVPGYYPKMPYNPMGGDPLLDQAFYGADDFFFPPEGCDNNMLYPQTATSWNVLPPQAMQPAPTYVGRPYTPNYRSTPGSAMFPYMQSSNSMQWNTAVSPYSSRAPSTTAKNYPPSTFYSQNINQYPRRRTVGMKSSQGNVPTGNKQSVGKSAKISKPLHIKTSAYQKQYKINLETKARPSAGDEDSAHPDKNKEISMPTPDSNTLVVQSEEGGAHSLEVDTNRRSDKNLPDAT

Sequence	PBM E-score
ATATACAT	0.00017
TCTCAAAA	0.275
GAAAGCTC	-0.201
CATTTTCA	0.273
TTACAAAA	0.301
AAACAATT	0.112
GGACAGAA	0.136
TACCAGCA	-0.0129
CGCGCGGA	0.0633
CCCGTCAC	0.0322
GTTCAGAA	-0.0378
CTCGATAC	0.155
CTCAAAAA	0.178
AATATATT	0.326
CCTAGAAA	0.144
CAAACCGA	0.0295
CGTCGCCC	-0.121
ACACAAAA	0.26
CAGCGATC	-0.00075
AACGTTTC	0.328
GATTCGAA	0.277
CTTTTCAA	0.221
TTAATAAA	0.344
GAAACCAA	0.355
AAAACCAA	0.209
ATAGTTTA	0.0232

Sequence	PBM E-score
ATCTATGC	-0.0236
GGGATAAA	0.271
GACCGATA	-0.00126
CGTTCTCA	0.0637
CATCAGAA	0.0441
ATGATAAT	0.13
TATCAACA	0.149
AATTTTTA	0.283
ACGCTGAC	-0.194
CTTAAAAG	-0.0909
AGACCACA	-0.0546
ACGCGCGC	0.122
AGGGTGGG	0.35
TCTACAAA	0.138
GGAATCCC	0.0198
AGACTACC	-0.179
AAACACGC	0.288
CTGTTACA	0.378
CGCCTCTA	-0.0334
AGCCATGC	-0.0768
CCTGGCTA	-0.217
ACAACAAA	0.152
GGACCCGA	-0.0164
CGGCTAAG	0.0459
CGGCTGGC	-0.117
TATATGAA	0.17

Sequence	PBM E-score
CCAATCGA	0.067
CACACTTC	0.00873
CTCGTTTA	0.0722
GAAATAAC	0.121
ACATACAT	0.263
ACATTTTG	0.0789
TCGGTACA	0.0794
AGCGGGGA	0.111
CCCGGCCG	-0.239
GCTTTTTA	0.271
GAATAAGC	-0.0403
ACTTTTAC	0.263
AATTAAAT	0.156
GTTTCGGA	0.334
AAAGAAAG	0.19
ACATACAC	0.0702
AGCGCTAG	-0.0146
ATTTAATA	0.267
CAAAAAAC	0.298
GAAGGCTC	-0.209
AAAACATC	0.301
ATTCCTAG	0.0776
AAGAAGAG	-0.00818
ATTAAATC	0.248
AACGCCCT	-0.0731
CCGCAGGA	-0.0635

Sequence	PBM E-score
AGTAGAAC	-0.0785
TAAAAAGA	0.248
GCTTTCAC	0.0706
ACAGACTG	0.0359
CGTTTCCC	0.165
ATTTTCCC	0.173
GAAAAATC	0.201
ATACATAA	0.21
GAGCTCCC	-0.0992
ATGTAATA	0.217
TCGATACA	0.19
CCTGAAAA	0.0508
ATACCTCA	0.0605
TACCTAAA	0.138
ATAACATC	0.0956
GTGTCTCA	0.338
AAGAGATA	-0.0137
CCAAATTA	0.221
ATATAAAT	0.279
AAAAAATT	0.197
AACACTCG	0.0544
ACTAATAT	0.288
TGTGAAAA	0.216
GTTTTATA	0.399
TGTGTGAA	0.284
AATGGGAT	-0.185

Sequence	PBM E-score
AGAAAGGA	-0.0699
AAAATGAG	0.124
CACGTGGG	-0.129
CAAGTCTG	-0.0972
GCTGGCCA	-0.00597
AATGGCCT	-0.00519
ATTTGTAA	0.288
ATTTTACC	0.277
AAAAACAT	0.241
ACGCCCAC	0.117
ATTTATTC	0.121
AAACACCT	0.104
GATTTCGC	0.2
CCGTCGCA	0.176
CATTAATA	0.251
AACCACTA	-0.00019
GCACATCA	-0.00042
AACTTATC	0.0734
AAATGATC	-0.0582
TCAACTCA	0.0748
ACTTTAAT	0.263
ACCAGACG	-0.174
GCATGAAC	-0.0143
CCGGCCCG	0.00367
AAACATAC	0.241
GCTTGAAA	0.198

Sequence	PBM E-score
AAACGTGT	0.123
ACGGTTTC	0.2
ACGAGCCT	-0.0238
AGCCATGG	-0.192
AGAGCCCC	-0.201
TGTTATAA	0.283
ACTTGAAA	0.314
CCAGGAGA	-0.24
CCAATCTC	0.0596
AAGCTAGC	-0.242
CGAGGCCG	-0.158
CATTTAAG	-0.0794
GATGGAAA	0.0433
TCCCAGAA	-0.0433
CGTCGCTC	-0.115
TGTAACAA	0.333
GTGTAAGA	0.058
GGCGAGGA	-0.178
TAACATGA	0.098
TATGAAAA	0.152
AAGAAAAC	0.275
ATTTAATG	0.272
CTATGAAG	0.0327
ACGGGTCT	-0.211
CCCGATAG	0.0566
AATTTTTG	0.321

Sequence	PBM E-score
CTTGAGAC	0.158
AATAGCAA	0.00204
ACCCTCCC	0.378
ATTAAACG	0.155
ACATCTTG	-0.151
CCTGCAGG	-0.16
CGAGGTAG	-0.219
GGGTTTTA	0.217
AAATTTGC	0.0182
ATTTTTGC	0.236
CTTTAAAA	0.266
CACCGCCA	0.0129
CCTGTTAC	0.151
ACGAAAGG	0.0336
ATATGAAC	0.154
CACGCGTG	0.221
GTATGAGA	-0.0324
CCTCTTGC	0.0254
ATATTATC	0.181
ACGGAAAA	0.177
ACCAAAAT	0.254
